Measured values reported in the supplement of paper PMC11732987, “Enantioselective OTUD7B fragment discovery through chemoproteomics screening and high-throughput optimisation” (Communications Chemistry, 2025).

Columns and labels:
Test in all cases: log2 ratio of Biotin-Ahx-Ub-VS probe labelling (fragment/DMSO); higher = less target engagement (more negative = stronger competition), active = hit call of the paper (q ≤ 0.05, log2 ratio ≤ -1)
Details in all cases: compound concentration: 200 uM; treatment time: 3 h
USP34 = USP34 (UniProt Q70CQ2)
How it was run: (§1)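 Average log2 ratios of fragment over vehicle were obtained by unpaired t-test from global-median-normalised Spectronaut label-free quantities. Proteins with ≥2 unique peptides were included. HEK293T lysate (495 µg per sample) was treated in triplicate with fragment at 200 µM or vehicle for 3 h, then with Biotin-Ahx-Ub-VS at 0.5 µM final for 1 h, and labelled DUBs were NeutrAvidin-enriched and run by diaPASEF LC-MS/MS.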

USP36 = molecular target: T1, USP36 (UniProt Q9P275)
T1 sequence (whole entry): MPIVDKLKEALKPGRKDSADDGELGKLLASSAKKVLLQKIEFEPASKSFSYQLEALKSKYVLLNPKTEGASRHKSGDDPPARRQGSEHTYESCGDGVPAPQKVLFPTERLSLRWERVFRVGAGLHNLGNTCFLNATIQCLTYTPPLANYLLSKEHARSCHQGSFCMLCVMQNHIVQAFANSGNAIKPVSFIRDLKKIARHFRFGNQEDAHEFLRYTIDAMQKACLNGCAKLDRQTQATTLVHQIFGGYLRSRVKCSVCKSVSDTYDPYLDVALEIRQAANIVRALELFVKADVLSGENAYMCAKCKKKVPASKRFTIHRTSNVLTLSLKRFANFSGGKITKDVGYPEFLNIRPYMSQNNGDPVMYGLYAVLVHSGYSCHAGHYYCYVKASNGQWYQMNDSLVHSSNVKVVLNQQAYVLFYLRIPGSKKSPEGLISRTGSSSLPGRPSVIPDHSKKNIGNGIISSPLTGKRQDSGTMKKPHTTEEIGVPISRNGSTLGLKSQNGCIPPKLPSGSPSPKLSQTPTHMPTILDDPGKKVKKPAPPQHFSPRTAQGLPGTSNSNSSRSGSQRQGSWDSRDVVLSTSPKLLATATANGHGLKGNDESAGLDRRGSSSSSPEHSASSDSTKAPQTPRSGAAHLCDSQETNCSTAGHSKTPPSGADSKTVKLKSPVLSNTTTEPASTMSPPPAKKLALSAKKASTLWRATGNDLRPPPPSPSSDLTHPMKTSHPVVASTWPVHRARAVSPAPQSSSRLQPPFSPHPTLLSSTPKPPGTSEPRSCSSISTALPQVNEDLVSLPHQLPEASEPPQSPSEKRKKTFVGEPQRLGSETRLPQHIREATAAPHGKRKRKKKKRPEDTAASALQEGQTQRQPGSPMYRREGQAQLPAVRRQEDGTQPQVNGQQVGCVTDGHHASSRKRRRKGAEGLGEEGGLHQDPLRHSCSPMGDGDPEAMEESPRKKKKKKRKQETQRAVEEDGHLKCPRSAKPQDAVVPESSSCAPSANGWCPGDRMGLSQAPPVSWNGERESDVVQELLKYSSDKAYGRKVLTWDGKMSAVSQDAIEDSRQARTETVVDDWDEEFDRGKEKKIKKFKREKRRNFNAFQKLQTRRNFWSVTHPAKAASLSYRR
How it was run: as §1

USP38 = molecular target: T2, USP38 (UniProt Q8NB14)
T2 sequence (whole entry): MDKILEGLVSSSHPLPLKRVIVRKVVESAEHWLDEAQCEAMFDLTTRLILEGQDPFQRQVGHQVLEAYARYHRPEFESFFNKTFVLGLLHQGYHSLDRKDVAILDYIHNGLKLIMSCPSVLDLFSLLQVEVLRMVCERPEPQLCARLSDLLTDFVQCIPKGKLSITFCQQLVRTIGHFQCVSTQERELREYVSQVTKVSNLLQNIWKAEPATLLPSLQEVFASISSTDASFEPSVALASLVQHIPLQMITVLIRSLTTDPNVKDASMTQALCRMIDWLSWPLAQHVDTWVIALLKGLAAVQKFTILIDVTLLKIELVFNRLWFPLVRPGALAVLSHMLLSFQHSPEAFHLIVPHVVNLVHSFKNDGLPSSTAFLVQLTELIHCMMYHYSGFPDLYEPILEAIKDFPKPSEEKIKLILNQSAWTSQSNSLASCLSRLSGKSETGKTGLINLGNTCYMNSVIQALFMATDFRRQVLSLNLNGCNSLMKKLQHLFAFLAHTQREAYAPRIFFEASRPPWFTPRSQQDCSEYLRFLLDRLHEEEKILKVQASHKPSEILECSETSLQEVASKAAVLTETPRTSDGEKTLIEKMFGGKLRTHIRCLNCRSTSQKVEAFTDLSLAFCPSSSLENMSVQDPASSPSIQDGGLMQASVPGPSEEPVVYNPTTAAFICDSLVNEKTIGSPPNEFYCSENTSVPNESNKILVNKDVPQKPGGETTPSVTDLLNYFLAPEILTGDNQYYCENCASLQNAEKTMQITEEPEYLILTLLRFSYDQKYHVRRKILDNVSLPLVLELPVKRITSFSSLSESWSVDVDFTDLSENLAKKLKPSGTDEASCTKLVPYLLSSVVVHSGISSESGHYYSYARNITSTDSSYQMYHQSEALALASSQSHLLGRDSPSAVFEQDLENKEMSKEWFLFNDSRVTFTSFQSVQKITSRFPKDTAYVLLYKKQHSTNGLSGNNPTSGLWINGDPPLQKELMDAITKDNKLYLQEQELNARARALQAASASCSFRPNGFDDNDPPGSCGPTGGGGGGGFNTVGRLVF
How it was run: as §1

USP39 = molecular target: T3, USP39 (UniProt Q53GS9)
T3 sequence (whole entry): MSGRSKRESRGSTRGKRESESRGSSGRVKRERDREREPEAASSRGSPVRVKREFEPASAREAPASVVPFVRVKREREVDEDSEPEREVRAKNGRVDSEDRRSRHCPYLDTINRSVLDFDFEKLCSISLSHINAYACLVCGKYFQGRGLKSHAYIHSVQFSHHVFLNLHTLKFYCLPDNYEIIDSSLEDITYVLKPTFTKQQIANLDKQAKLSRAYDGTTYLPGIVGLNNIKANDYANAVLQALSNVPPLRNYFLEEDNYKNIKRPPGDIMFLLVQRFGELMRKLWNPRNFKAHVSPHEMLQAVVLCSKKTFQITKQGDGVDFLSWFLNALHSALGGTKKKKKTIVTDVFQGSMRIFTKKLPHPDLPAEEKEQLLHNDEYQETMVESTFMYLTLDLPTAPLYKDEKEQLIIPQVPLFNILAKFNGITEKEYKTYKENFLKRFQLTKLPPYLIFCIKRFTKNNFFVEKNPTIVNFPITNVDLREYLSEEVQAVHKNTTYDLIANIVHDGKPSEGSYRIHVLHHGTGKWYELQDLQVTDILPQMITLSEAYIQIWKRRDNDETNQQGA
How it was run: as §1

USP4 = molecular target: T4, USP4 (UniProt Q13107)
T4 sequence (whole entry): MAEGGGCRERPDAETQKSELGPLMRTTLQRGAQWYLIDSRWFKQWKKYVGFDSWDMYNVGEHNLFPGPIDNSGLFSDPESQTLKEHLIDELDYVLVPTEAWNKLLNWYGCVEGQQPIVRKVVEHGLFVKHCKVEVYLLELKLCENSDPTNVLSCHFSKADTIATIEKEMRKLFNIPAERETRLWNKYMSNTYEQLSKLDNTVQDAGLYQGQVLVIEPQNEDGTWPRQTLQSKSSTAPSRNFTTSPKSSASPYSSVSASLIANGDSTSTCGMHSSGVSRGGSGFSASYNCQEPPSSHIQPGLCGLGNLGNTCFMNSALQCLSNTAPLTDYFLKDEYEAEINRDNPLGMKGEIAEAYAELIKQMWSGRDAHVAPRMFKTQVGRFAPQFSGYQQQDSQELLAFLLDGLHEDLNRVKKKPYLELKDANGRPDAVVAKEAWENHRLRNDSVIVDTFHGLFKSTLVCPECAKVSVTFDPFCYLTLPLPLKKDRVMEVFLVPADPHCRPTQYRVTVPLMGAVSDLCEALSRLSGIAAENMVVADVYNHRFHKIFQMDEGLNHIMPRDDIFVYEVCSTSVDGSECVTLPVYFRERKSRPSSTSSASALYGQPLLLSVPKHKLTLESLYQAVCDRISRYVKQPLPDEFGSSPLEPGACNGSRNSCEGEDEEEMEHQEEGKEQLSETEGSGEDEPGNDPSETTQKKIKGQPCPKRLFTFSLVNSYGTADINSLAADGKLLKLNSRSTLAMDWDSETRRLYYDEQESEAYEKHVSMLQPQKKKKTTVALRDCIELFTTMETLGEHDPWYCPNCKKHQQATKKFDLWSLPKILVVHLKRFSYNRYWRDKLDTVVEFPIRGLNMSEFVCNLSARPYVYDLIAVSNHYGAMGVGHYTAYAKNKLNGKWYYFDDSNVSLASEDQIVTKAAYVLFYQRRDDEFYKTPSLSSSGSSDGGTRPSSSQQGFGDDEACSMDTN
How it was run: as §1

Measured: log2 ratio of Biotin-Ahx-Ub-VS probe labelling

Chain of USP34 (Q70CQ2 whole entry, the tested form may be a part): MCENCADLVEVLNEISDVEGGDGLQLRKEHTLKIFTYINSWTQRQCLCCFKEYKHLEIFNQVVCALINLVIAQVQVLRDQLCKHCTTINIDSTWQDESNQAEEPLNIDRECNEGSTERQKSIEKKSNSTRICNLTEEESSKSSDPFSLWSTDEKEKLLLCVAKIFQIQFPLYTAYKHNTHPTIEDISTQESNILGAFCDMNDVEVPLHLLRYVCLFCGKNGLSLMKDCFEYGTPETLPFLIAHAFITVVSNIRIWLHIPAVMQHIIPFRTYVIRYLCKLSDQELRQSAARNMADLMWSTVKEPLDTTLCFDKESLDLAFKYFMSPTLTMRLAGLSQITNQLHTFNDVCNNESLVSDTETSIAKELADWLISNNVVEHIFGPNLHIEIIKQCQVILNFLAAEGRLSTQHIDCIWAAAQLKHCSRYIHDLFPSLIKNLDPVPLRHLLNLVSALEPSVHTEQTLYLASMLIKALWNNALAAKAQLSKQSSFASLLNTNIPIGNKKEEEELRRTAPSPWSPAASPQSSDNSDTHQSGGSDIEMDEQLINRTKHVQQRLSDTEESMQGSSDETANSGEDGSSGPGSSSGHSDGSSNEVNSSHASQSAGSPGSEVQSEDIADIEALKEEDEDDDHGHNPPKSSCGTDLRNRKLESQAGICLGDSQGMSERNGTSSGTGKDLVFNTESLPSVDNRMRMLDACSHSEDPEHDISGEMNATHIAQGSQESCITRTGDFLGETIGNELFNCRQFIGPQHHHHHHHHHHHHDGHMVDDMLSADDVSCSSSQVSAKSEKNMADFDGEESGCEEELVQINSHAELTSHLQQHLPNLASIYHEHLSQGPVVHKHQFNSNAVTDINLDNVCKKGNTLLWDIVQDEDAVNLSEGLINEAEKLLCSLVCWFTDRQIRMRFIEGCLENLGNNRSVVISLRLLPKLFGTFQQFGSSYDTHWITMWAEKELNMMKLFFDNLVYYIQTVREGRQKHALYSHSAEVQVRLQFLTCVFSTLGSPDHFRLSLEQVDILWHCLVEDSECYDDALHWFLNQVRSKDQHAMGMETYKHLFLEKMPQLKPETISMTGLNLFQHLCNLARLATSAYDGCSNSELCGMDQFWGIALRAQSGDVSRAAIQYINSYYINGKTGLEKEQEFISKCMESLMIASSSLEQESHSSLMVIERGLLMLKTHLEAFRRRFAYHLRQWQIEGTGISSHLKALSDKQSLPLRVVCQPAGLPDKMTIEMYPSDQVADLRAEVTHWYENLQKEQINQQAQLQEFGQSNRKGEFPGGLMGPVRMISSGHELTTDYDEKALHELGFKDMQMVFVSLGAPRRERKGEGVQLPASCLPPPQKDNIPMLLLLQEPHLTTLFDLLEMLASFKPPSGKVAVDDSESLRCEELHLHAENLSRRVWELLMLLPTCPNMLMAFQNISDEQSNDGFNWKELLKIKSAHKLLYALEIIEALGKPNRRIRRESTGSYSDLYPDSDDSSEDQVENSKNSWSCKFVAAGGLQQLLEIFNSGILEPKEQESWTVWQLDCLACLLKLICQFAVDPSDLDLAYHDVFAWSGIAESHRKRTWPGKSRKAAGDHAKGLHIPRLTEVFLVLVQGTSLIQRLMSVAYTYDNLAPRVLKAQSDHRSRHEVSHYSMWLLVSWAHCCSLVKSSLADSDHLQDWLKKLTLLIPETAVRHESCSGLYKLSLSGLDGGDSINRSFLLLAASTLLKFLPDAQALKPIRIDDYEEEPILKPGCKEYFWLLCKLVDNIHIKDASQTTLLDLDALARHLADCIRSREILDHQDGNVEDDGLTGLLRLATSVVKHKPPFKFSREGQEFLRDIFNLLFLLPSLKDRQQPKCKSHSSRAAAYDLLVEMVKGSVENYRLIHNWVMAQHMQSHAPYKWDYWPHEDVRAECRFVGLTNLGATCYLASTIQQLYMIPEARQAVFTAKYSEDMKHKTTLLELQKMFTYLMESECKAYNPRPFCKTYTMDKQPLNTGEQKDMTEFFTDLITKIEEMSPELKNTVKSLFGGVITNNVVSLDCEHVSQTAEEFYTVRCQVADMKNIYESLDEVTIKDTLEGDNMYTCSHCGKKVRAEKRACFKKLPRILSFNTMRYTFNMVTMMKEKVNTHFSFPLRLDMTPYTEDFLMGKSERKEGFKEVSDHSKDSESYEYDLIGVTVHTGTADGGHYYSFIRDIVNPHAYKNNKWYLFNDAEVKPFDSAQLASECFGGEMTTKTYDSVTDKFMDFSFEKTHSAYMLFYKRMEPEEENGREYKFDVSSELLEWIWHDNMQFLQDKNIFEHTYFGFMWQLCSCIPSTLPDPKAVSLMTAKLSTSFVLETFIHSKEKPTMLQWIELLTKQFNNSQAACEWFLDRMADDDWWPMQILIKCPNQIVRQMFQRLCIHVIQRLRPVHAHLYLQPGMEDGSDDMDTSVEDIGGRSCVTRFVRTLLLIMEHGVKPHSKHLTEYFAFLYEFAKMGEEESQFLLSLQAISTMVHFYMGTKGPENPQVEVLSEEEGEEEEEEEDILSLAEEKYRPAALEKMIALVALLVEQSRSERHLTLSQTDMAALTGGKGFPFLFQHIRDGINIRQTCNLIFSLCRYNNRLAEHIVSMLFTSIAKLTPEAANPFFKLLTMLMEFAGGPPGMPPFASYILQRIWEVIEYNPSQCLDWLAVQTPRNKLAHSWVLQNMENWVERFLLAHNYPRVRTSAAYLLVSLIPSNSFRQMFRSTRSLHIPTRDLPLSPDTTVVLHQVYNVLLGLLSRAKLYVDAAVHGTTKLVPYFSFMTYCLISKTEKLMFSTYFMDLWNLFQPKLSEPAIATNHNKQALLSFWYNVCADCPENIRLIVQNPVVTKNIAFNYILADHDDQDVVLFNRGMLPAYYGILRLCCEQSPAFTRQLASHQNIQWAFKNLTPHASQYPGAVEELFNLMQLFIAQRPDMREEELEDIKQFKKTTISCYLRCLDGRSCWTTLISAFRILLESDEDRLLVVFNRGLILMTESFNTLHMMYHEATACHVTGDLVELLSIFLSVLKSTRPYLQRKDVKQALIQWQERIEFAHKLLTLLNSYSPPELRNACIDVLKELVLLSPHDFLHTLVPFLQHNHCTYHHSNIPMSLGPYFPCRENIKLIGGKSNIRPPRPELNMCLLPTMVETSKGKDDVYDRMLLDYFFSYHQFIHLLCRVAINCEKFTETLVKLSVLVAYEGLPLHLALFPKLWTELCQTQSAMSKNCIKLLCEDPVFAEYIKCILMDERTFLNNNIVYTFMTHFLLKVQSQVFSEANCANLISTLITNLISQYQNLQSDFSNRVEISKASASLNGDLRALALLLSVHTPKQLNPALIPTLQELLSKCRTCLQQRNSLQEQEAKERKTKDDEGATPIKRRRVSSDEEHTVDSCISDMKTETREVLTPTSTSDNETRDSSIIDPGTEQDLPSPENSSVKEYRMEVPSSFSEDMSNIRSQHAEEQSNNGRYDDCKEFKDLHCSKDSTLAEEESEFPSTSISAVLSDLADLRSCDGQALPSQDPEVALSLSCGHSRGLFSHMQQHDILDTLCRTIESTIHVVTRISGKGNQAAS

O=C(CCl)NCC(=O)N1CCCC1
inactive: USP34 0.0366 | USP36 -0.0373 | USP38 0.115 | USP39 0.319 | USP4 -0.0182
